# Screening data: PubChem BioAssay, National Center for Advancing Translational Sciences (NCATS)
# An excerpt weighted towards active compounds, which were near 3.2% of everything screened.
# Tau FP inhib = qHTS for Inhibitors of Tau Fibril Formation, Fluorescence Polarization | Microtubule-associated protein tau (Homo sapiens), P10636 | K18 P301L tau heparin fibrillization, Alexa594 FP, 6 h | Potency, µM (series often up to 57.7 µM), for the others: top-dose activity, negative = inhibition, most hits filed as inhibitors | 280,000 compounds, 0.39% hits | AID 1468, 2008; also: nearly all actives have a fitted effect of over 55% in size
# Target sequence (P10636 561-689 P618L limits assumed): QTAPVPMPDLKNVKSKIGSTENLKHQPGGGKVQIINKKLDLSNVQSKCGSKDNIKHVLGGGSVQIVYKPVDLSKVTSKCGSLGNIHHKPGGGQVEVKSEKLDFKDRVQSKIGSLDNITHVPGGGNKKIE
#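 Human tau K18 […] P301L fragment, 15 uM unlabeled plus 0.24 uM Alexa 594-labeled tau (final), with compound and 20 uM heparin in 100 mM sodium acetate pH 7; 6 hr at 37 C, then Alexa 594 FP read.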
# TRb SRC2 PPI = qHTS for Inhibitors of the Interaction of Thyroid Hormone Receptor and Steroid Receptor Coregulator 2; Thyroid hormone receptor beta (Homo sapiens), P10828; TRbeta-SRC2 peptide binding, fluorescence polarization; receptor liganded with 1 µM T3; Potency, µM (top dose mostly 106 µM), for the others: at the top dose activity change, negative = inhibition, hits mostly inhibitors; 280,000 compounds, 0.065% hits;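 also: plate controls were bound peptide for no effect and peptide without receptor for full effect; nearly all actives have a fitted effect of over 50% in size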
#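 Decrease in fluorescence polarization of 20 nM Texas Red SRC2 coactivator peptide flagged inhibition of its binding to 0.6 uM TRb LBD; 1 uM T3 included, incubation 5 hr, ex 555/em 632 nm.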
# Tau ThT inhib = qHTS for Inhibitors of Tau Fibril Formation, Thioflavin T Binding; AID 1460, 2008; recombinant tau K18 P301L, heparin-induced fibrillization, ThT fluorescence; 270,000 compounds, 2.1% hits; Potency, µM (highest dose often 57.4 µM), inactives show top-dose activity, negative = inhibition, actives largely listed as inhibitors; also: nearly all actives have a fitted effect of over 55% in size
#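 ThT emission at 510 nm, taken 1 hr after adding 30 uM dye, quantifies aggregates formed when 20 uM heparin acts on human tau K18 P301L for 6 hr at 37 C.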
# TexasRed fluor = Total Fluorescence Counterscreen for Inhibitors of the Interaction of Thyroid Hormone Receptor and Steroid Receptor Coregulator 2. TRb/SRC2 Texas Red total fluorescence interference. Potency, µM (series often up to 106 µM), without a hit: top-dose fluorescence change, negative = quenching. 280,000 compounds, 0.29% hits; active = well fitted curve in either direction with a large enough effect; inconclusive = small, poorly fitted or top-dose-only effect
#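 Flags fluorescent or light-absorbing compounds by total fluorescence, S + 2P, at 555 nm excitation and 632 nm emission. Mixture: 20 nM Texas Red SRC2 peptide, 0.6 uM human TRb LBD, 1 uM T3, 5% DMSO; compound exposure 5 h at ambient temperature.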
# Tau fluor counter = Counterscreen qHTS for Inhibitors of Tau Fibril Formation, Fluorescence Polarization | 280,000 compounds, 0.93% hits | tau K18 P301L (four-repeat tau fragment) Alexa594 fluorescence, heparin fibrillization | AID 1463, 2008 | Potency, µM (titrated, usually from 57.7 µM), for the others: at the top dose activity change, negative = decrease; also: nearly all actives have a fitted effect of over 55% in size
#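 Human K18 P301L tau (15 uM unlabeled plus 0.24 uM Alexa 594-labeled, final) in 100 mM sodium acetate pH 7 was mixed with compound and 20 uM heparin and incubated 6 hr at 37 C.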
# GoLoco inh red = qHTS Assay for Inhibitors of RGS12 GoLoco Motif Activity (Red Fluorophore) | Guanine nucleotide-binding protein G(i) subunit alpha-1 (Homo sapiens), P63096 | Gai1:RGS12 GoLoco peptide FP, rhodamine, 10 min | Potency, µM (highest dose often 61.6 µM), inactives show top-dose activity, negative = inhibition, most hits filed as inhibitors | 230,000 compounds, 0.44% hits | AID 880, 2007; active = well fitted inhibition curve with a large enough effect, not every such curve was filed as active; inactive = no such curve, though single readings can be large or run the other way; also: nearly all actives have a fitted effect of over 30% in size
# Target sequence (P63096 whole entry, looked up): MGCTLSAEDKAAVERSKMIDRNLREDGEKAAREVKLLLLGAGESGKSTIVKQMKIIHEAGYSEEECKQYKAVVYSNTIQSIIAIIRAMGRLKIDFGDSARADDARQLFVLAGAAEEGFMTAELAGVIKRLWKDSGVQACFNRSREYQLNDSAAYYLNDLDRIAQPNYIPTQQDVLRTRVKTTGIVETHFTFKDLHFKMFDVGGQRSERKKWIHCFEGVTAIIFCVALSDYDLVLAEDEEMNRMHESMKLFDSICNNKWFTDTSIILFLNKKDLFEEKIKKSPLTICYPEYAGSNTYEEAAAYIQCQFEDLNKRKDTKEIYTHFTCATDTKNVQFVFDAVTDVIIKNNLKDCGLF
# Starred values were filed as active, the others as inactive; ? = inconclusive; nt = no result given; [ ] = another dose, or the depositor's remark. Unless noted, calls follow the shape of the dose curve; as a rule, active = well fitted curve in the direction sought with a large enough effect; inconclusive = small, poorly fitted or top-dose-only effect, or another doubt; inactive = no such curve, though single readings can be large; an effect the other way counts as inactive or inconclusive. Unless noted, % is scaled to controls: 0 for no effect and ±100 for the full control effect; potency is read from the fitted curve at half-maximal effect.
SMILES,Tau FP inhib,TRb SRC2 PPI,Tau ThT inhib,TexasRed fluor,Tau fluor counter,GoLoco inh red
COc1cc(/C=C(\C#N)c2nc3ccccc3s2)cc([N+](=O)[O-])c1O,-3%,18%,1.4µM*,25µM*[quencher],16µM*[quencher],65%
O=C1COc2ccc(-c3cc(-c4ccc(Cl)cc4)c4c(n3)-c3ccccc3OC4)cc2N1,?,-7%,3%,10µM*[quencher],-12%,nt
Nc1nc(Nc2ccccc2F)sc1C(=O)c1ccc(Cl)cc1,-2%,-1%,25µM*,2%,16µM*[quencher],nt
Cc1cc(O)c(C(C)C)cc1N=C1CSC(=O)N1,-8%,-23%,?,-3%,?,0%
O=C(O)[C@@H]1CCCN1Cc1ccc2c(c1)OCO2,nt,nt,nt,nt,nt,3%[14.2 µM]
BrC/C=C/CBr,nt,7%,nt,-1%,nt,2%
COc1cccc2nc3cc(C)c(C)cc3nc12,?,3%,22µM*,-9%,-27%,2%
COc1ccc(/C=C(/C#N)c2nc(-c3ccc(Br)cc3)cs2)cc1,?,-5%,?,-35%,-23%,nt
CCc1nnc(N/N=C/c2ccc(-c3ccc([N+](=O)[O-])cc3)o2)n1N,?,6%,1.8µM*,-3%,?,28%
Cn1c(N)c(C(=O)COC(=O)c2cc(-c3ccco3)nc3ccccc23)c(=O)n(C)c1=O,2%,11%,?,-8%,?,-2%
O=C(Nc1cccc(F)c1)C1CCN(S(=O)(=O)c2ccc3[nH]c4c(c3c2)CCCCC4)CC1,-2%,4%,-13%,-2%,28µM*[quencher],nt
COc1cc(N=c2ssnc2Cl)cc(OC)c1,3%,1%,-1%,-5%,-9%,16µM*
COc1ccc2cc1Oc1ccc(cc1)C[C@@H]1c3c(cc(OC)c4c3Oc3cc5c(cc3O4)CCN[C@H]5C2)CCN1C,nt,nt,nt,nt,nt,5%[14.2 µM]
C#CCCOC(=O)N1C2=NC(C(=O)OC)=C(C(=O)OC)[C@@H]3N(CC#CC)c4ccccc4[C@]23C[C@H]1C(=O)OC,0%[11.6 µM],8%[11.2 µM],-4%[11.5 µM],3%[11.2 µM],-5%[11.6 µM],8%[14.2 µM]
O=C1CN(CC(=O)N2CCOCC2)c2ccccc2O1,-16%,-26%,?,?,-17%,-22%
O=C(N/N=C/C(Cl)=C/c1ccc([N+](=O)[O-])cc1)C(=O)Nc1cccc(C(=O)O)c1,-7%,-1%,3.5µM*,-5%,?,5%
CN1C(=O)/C(=C/c2cn(CC(=O)NCc3ccco3)c3ccccc23)NC1=S,?,7%,13µM*,-1%,?,10%
O=C(O)CCN1C(=O)/C(=C/c2cn(-c3ccccc3)nc2-c2cccs2)SC1=S,-3%[2.34 µM],-4%,4%,1%,-1%[2.34 µM],9%
N#CCCCS(=O)(=O)c1nnnn1-c1ccc(Br)cc1,-4%,1%,-5%,-1%,-2%,-1%
C=CCOC(=O)N[C@H](c1cccc(C(F)(F)F)c1)C(C(C)=O)C(C)=O,5%,-11%,2%,-1%,-2%,-2%
O=c1ccc(N=Nc2ccccc2)ccc1O,-3%,-2%,4.5µM*,-4%,?,3%
CC(C)(C)c1cccc(C(C)(C)C)c1O,nt,1%[201 µM],nt,-1%[201 µM],nt,nt
NCCC[C@@H](CC(=O)N[C@@H]1CCNC[C@H]1C(=O)N[C@H](CC(=O)N[C@@H](CCC(=O)O)CC(=O)O)Cc1ccccc1)NC(=O)C[C@H](CO)NC(=O)[C@@H]1CCCC[C@H]1N,-8%,-5%,-6%,1%,-2%,2%
COc1ccc(C2=C(C)C(=O)N(Cc3ccc(C(=O)NCc4cccc(C)c4)cc3)S2(=O)=O)cc1,-4%,-24%,-4%,158µM*[quencher],-19%,nt
Cc1[nH]c2ccccc2c1C1=NNC(=Nc2ccc(F)cc2)SC1,?,-1%,14µM*,-1%,11µM*[quencher],20%
SMILES,Tau FP inhib,TRb SRC2 PPI,Tau ThT inhib,TexasRed fluor,Tau fluor counter,GoLoco inh red
OC[C@@H]1O[C@H](OC2[C@@H](O)[C@@H](O)[C@@H](O)O[C@@H]2CO)[C@H](O)[C@@H](O)[C@@H]1OC1O[C@H](CO)[C@@H](O)[C@H](O)[C@@H]1O (stereo partly specified),nt,-5%,nt,-7%,nt,nt
Cc1ccc(N2C(N)=C(C#N)C(c3cccs3)C3=C2CC(C)(C)CC3=O)cc1 (stereo unspecified),-18%,3%,25µM*,0%,-25%,138%
CC1=C(/C=C/C(C)=C/C=C/C(C)=C/C=O)C(C)(C)CCC1,nt,-10%,nt,0%,nt,-2%
Oc1ccc2ccccc2c1N=Nc1ccccc1,nt,100µM*,nt,112µM*[fluorescent],nt,nt
COc1ccc(CC(=O)Nc2ccc(S(=O)(=O)N(C)C)cc2)cc1OC,-5%,-5%,-2%,1%,-3%,15%
COc1ccc2nc(-n3c(C)ccc3C)sc2c1,-12%,0%,?,-2%,-12%,43%
CCOc1ccc(N=Nc2c(=O)[nH]n3c(C)cc(C)nc23)cc1,4%,3%,13µM*,-3%,-14%,47%
Cc1ccc([N+](=O)[O-])cc1-c1ccc(/C=C(\C#N)c2[nH]nc(N)c2C#N)o1,?,4%,8.9µM*,-7%,?,4%
Cc1ccccc1OCC(=O)Nc1ccc(S(=O)(=O)Nc2ncccn2)cc1,-6%,-8%,-7%,10000µM*[quencher],0%,nt
CCc1ccc(NC(=O)Cn2c(=O)n(-c3ccccc3)c(=O)c3ccc(C(=O)NCc4ccc5c(c4)OCO5)cc32)cc1,?,1%,12%,-2%,-17%,nt
Cc1ccc(N/N=C2\CC(=O)c3ccccc32)cc1Cl,?,3%,7.1µM*,1%,?,10%
O=C(CCCC[C@@H]1SC[C@H]2NC(=O)N[C@H]12)Nc1ccc(C(=O)O)cc1,nt,-2%,nt,-20%,nt,nt
CCC(=O)N1CCc2cc(Br)cc(S(=O)(=O)N3CCCC(C(=O)N(C)c4ccc(Br)cc4)C3)c21 (stereo unspecified),14%,-4%,-11%,178µM*[quencher],-3%,nt
